Screening results as filed in PubChem.
FBW7 activator – human FBW7 E3 ligase activation, primary screen. Q969H0. AlphaScreen FBW7–phospho-cyclin E peptide binding, activator screen. normalized activity (activation), % at 26.1 µM. actives 0.13% (n = 650,000); in the data active means normalized activity above about 1.9%;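 further: purified mutant Fbw7 with reduced substrate affinity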
MITF inh – blocks human microphthalmia-associated transcription factor. O75030. AlphaScreen MITF homodimerization, bead proximity signal. inhibition, % at 2.6 µM. actives 0.91% (n = 650,000). AID 1259374; in the data active means inhibition above about 50%;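 further: 0% = vehicle wells with protein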
GPR151 activ – activators of human GPR151; PathHunter beta-arrestin GPR151 cells, luminescence; activation, % at 11.2 µM; actives 1% (n = 650,000); in the data active means activation above about 4.9%;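 further: 0% = median of compound wells and 100% = cells with positive control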
TEAD-YAP block – TEAD-YAP interaction inhibition; HEK-TIYL cells, TEAD-Gal4/YAP UAS-luciferase luminescence; AID 1259422; inhibition, % at 9.12 µM; actives 1.4% (n = 640,000); in the data active means inhibition above about 32%;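 further: 0% = median of test compound wells and 100% = reference inhibitor wells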
GPR151 conf act – confirmation of human GPR151 activators. shares compounds with GPR151 activ. AID 1508609. 6,700 tested, under 10 active. GPR151 PathHunter beta-arrestin cells, luminescence, 90 min; % of EA-reagent control over plate median. activation, % at 11.2 µM;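 active means mean percent activation across replicates above the confirmation screen cutoff of 4.91%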
GPR119 ag – counter-screen for GPR151 activators: effect on human GPR119; actives 0.3% (n = 6,700); shares compounds with GPR151 activ; GPR119 PathHunter beta-arrestin cells, luminescence, 90 min; 0 = compound-well median, 100 = enzyme-acceptor control; activation, % at 11.2 µM; AID 1508611;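 active means mean percent activation in the counterscreen above 29.09%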;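 further: counterscreen on off-target GPR119 to flag nonselective hits from the GPR151 activator screen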
Target sequence (Q8TDV5 whole entry, looked up): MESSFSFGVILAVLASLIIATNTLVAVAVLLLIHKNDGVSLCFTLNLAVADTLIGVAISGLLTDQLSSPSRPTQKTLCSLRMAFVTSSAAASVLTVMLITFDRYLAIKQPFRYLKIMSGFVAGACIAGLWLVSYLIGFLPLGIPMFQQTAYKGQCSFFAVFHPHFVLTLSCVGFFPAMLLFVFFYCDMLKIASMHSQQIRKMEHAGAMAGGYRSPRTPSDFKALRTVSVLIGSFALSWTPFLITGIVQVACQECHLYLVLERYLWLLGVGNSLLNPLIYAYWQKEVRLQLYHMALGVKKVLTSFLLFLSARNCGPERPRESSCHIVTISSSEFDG
An asterisk follows results filed as active; x = not tested or not shown. A selection: hits, their analogues and other compounds. The true share with any hit is near 3.5%.

SMILES	FBW7 activator	MITF inh	GPR151 activ	TEAD-YAP block	GPR151 conf act	GPR119 ag
Cc1cccc(CCNC(=O)c2ccc(CNc3c(N4CCC(C)CC4)c(=O)c3=O)cc2)c1	0	-7	3	10	x	x
Cc1nonc1N=NN(Cc1ccc([N+](=O)[O-])cc1)c1nonc1C	0	9	7.4*	8	0	-5
CCOC(=O)C1CCCN(C(=O)c2cccc(-n3c(=S)[nH]c4cc(Cl)ccc4c3=O)c2)C1 (stereo unspecified)	0	4	6.6*	0	1	9
O=C(N/N=C/c1c[nH]c2ccccc12)c1cc(-c2ccccc2)n[nH]1	0	-10	1	0	x	x
O=C(Nc1cccc(-c2nc3ccccc3s2)c1)c1ccccc1[N+](=O)[O-]	0	-3	1	-33	x	x
Cc1noc(C)c1-c1nc(NCc2nc3ccccc3[nH]2)c2ncn(-c3ccsc3)c2n1	0	18	0	8	x	x
COc1ccc(-c2noc(CCC(=O)Nc3cccc(Cl)c3)n2)cc1	0	-5	9.5*	0	0	5
CC(=O)Nc1ccc(CN2Cc3cc(Cl)ccc3OC(C)C2)cc1 (stereo unspecified)	1	23	-1	12	x	x
O=C(CSc1nc2ccc(N3CCOCC3)cc2c(=O)n1Cc1ccccc1)c1ccc(Br)cc1	0	8	-1	1	x	x
CCOC(=O)c1c(N2C(N)=C(C#N)C(c3cccnc3)C3=C2CCCC3=O)sc2c1CCCCC2 (stereo unspecified)	0	3	1	2	x	x
Cc1ccc(-c2cc(=O)c3cc(Cl)ccc3o2)cc1	0	-9	4	-59	x	x
CC(C)(C)N(Cc1ccccc1)C(=O)Cn1c(=O)oc2ccccc21	0	-12	1	1	x	x
CC(=O)c1ccc(NC(=O)c2ccc(S(=O)(=O)N3CCCC3)cc2)cc1	0	11	5.0*	1	-1	-13
Clc1ccc(Cn2ncc3c(NCCN4CCOCC4)ncnc32)cc1	0	11	6.7*	-4	0	2
Cc1nn(CC(=O)Nc2ccc(O)cc2)c(C)c1[N+](=O)[O-]	0	19	6.1*	6	0	2
Nc1nonc1-c1noc(-c2ccc(Br)cc2)n1	0	6	1	-11	x	x
O=C(Oc1ccc([N+](=O)[O-])cc1)c1ccc(N2C(=O)C3C4CCC(C4)C3C2=O)cc1 (stereo unspecified)	0	-5	7.5*	1	0	0
O=C(COc1ccccc1O)NNC(=O)c1cccnc1	0	1	0	0	x	x
CCOC(=O)N1CCN(c2cc(N3CCN(C)CC3)c(F)cc2[N+](=O)[O-])CC1	0	19	8.3*	5	0	-2
CCCNC(=O)CSc1nc2ccccc2n1CC(=O)NC1CCCC1	0	-27	7.8*	-8	0	-2
O=C(CCC(=O)c1ccc(Oc2ccccc2)cc1)Nc1cccnc1	0	-25	6.8*	4	-1	5
CCOCCCNC(=O)C(NC(=O)c1ccc(=O)[nH]c1)c1ccccc1 (stereo unspecified)	0	3	5.0*	-6	1	16
CCCCOc1ccc(C(=O)Nc2sc3c(c2C(=O)OCC)CCC3)cc1	0	-7	0	-6	x	x
O=C(O)C(=O)/C(=C\c1ccccc1)c1ccc2ccccc2n1	0	21	-2	-22	x	x
CCCc1ccc(-c2ccc(C(=O)Nc3ccc(C)cc3)cc2)nc1	0	13	7.1*	-3	0	-10
SMILES	FBW7 activator	MITF inh	GPR151 activ	TEAD-YAP block	GPR151 conf act	GPR119 ag
CCn1c(=O)n(-c2ccccc2C)c(=O)c2c3c(sc21)CN(C(C)=O)CC3	0	0	9.0*	-5	-1	-10
COc1cc(C=O)ccc1Oc1nc2ccccc2n2cnnc12	0	9	5.8*	1	1	15
CN1CCN(C(=O)c2cc3ccccc3nc2Cl)CC1	0	5	8.0*	4	-1	-5
CC1CN(C(=O)CCC(=O)N2CCN(c3ccccn3)CC2)c2ccccc2O1 (stereo unspecified)	0	-7	6.1*	-2	0	0
COc1ccc2oc(=O)c(-c3csc(Nc4ccc(OC)c(OC)c4)n3)cc2c1	0	2	0	0	x	x
Cc1cccc(-c2n[nH]c(=S)n2CC(=O)O)c1	0	7	7.2*	3	0	3
N#CCCNS(=O)(=O)c1ccc(C(=O)OCc2ccc(C#N)cc2)cc1	0	0	0	1	x	x
O=C(NCCC1=CCCCC1)c1cccnc1SCc1ccccc1F	0	2	5.4*	-6	0	-4
O=C(COc1ccc2ccccc2c1)Nc1ccc(Cl)cn1	0	2	0	10	x	x
COCCCN1C(=O)C2C(C(=O)Nc3cccc(SC)c3)C3C=CC2(O3)C1C(=O)NC1CCCCC1 (stereo unspecified)	0	11	5.8*	-8	0	1
COc1cc(-c2cn[nH]c2)cc2c(=O)[nH]c(C(N)c3ccc(Cl)cc3)nc12 (stereo unspecified)	0	7	0	29	x	x
CCOC(=O)c1c(/N=c2\oc3c(OC)cccc3cc2C(=O)Nc2cccc(C)c2)sc2c1CCCC2	0	9	-1	-1	x	x
OCCNc1nc(-c2csc3ccccc23)nc2c1ncn2Cc1ccc(C(F)(F)F)cc1	0	4	6.1*	3	1	1
O=C(N/C(=C/c1cccc([N+](=O)[O-])c1)C(=O)N1CCCCCC1)c1ccco1	1	7	3	-5	x	x
Cc1ccc(Cl)cc1NC(=O)CSc1ncccc1C(=O)O	0	17	0	-10	x	x
O=C(NCCO)C(=O)NCC(c1ccco1)N1CCN(c2ccccc2F)CC1 (stereo unspecified)	1	9	0	5	x	x
CCOC(=O)c1c(NC(=O)COC(=O)C(CCSC)NC(C)=O)sc2c1CCC2 (stereo unspecified)	0	-4	-1	-3	x	x
Cc1nn(Cc2ccccc2Cl)c(Cl)c1/C=C/C(=O)OCC#N	0	3	10*	-23	-1	1
C=CCNC(=O)NC(=O)COC(=O)CC(NC(N)=O)c1ccc(Cl)cc1 (stereo unspecified)	0	-3	4.9*	2	1	4
CCOc1cc(C#N)ccc1OCC(=O)NC(C)c1ccccc1 (stereo unspecified)	0	6	13*	2	0	5
COc1ccc(/C=N/NC(=O)c2ccc(=O)n(C)c2)cc1OC	0	-8	10*	-13	-1	-3
CCc1cccc(CC)c1NC(=O)C1CC(=O)N(c2ccc(F)cc2)C1 (stereo unspecified)	0	12	1	10	x	x
O=C(Nc1sc2c(c1C(=O)Nc1ccccc1)CCCC2)c1ccco1	0	3	1	16	x	x
Cc1ccc(/C=C2\C(=O)NC(=O)N(c3ccc(F)cc3)C2=O)o1	0	0	1	2	x	x
CC(=O)c1nn(-c2cccc(Cl)c2)cc1C(=O)c1cccs1	0	9	6.4*	-2	0	-8
CCOC(=O)c1ccc(NC(=O)CNC(=O)c2ccccc2)cc1	1	7	15*	2	-2	-4
CC(=O)Nc1ccc(S(=O)(=O)Nc2nnc(-c3ccc(F)cc3)s2)cc1	0	0	6.7*	-7	2	7
